Shown are actives, neighbours in structure and some others; about 5.2% of the full set was active somewhere.
Coupling enz – inhibits coupling enzyme system, counter-screen for aldolase hits; coupling enzyme system counterscreen, AmpLite Red fluorescence; AID 2472; 0.67% of 290,000 active; activity change, negative = inhibition, % at 58.2 µM, hits read low; in the data active means activity change below about -30%
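Counterscreen lacking aldolase: glyceraldehyde-3-phosphate coupling-enzyme reagent preincubated 10 min at RT with compound (at 57.5 uM final), then substrate/coupling system with AmpLite Red added; fluorescence read at 525/598 nm after 20 min RT.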
Tau fluor cs – counter-screen for tau fibril formation inhibitors | 0.93% of 280,000 active | tau K18 P301L Alexa594 fluorescence, heparin fibrillization | Potency, µM (highest dose often 57.7 µM), inactives show top-dose activity change, negative = decrease | AID 1463; further: potency means the concentration at half of the fitted maximal effect; nearly all actives have a fitted effect of over 55% in size
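Human tau K18 P301L (15 uM unlabeled, 0.24 uM Alexa 594-labeled) in 100 mM sodium acetate pH 7 with 20 uM heparin, 6 hr at 37 C. ThT 30 uM added, 1 hr ambient; Alexa 594 FP and total fluorescence read at 555/632 nm.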
Tau fibril ThT – inhibitors of human tau fibril formation, thioflavin T binding; 2.1% of 270,000 active; Potency, µM (titrated, usually from 57.4 µM), for the others: at the highest dose activity, negative = inhibition, usual class: inhibitors; AID 1460; P10636; recombinant tau K18 P301L (four-repeat tau fragment), heparin-induced fibrillization, ThT fluorescence; further: potency means the concentration at half of the fitted maximal effect; nearly all actives have a fitted effect of over 55% in size
Target sequence (P10636 561-689 P618L limits assumed): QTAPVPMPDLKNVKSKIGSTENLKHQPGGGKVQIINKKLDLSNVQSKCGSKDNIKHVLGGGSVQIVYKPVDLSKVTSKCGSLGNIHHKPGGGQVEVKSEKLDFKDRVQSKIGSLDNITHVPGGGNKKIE
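K18 P301L tau (15 uM + 0.24 uM Alexa 594-tagged), heparin 20 uM, NaOAc pH 7, 6 h 37 C; ThT 30 uM, 1 h RT, ex 450/em 510 nm.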
Sfp inh – Sfp phosphopantetheinyl transferase inhibition. Q9F4F7. Biochemical Sfp PPTase activity, qHTS. Potency, µM, inactives show largest response in the series, negative = inhibition, actives largely listed as inhibitors. 3.5% of 310,000 active;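 further: the enzyme is Sfp with the accession as filed and its product quenches rhodamine fluorescence; potency means the concentration at half of the fitted maximal effect; 0% = enzyme reaction without inhibitor and -100% = no enzyme wells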
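Reaction rates are the 30-min fluorescence difference (ex 525, em 598 nm) in wells containing 15 nM Sfp, 5 uM rhodamine-CoA and 12.5 uM BHQ-2-YbbR at pH 7.6 with 10 mM MgCl2.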
Tau FP inhib – tau fibrillization inhibition (FP). Potency, µM (highest dose often 57.7 µM), inactives show at the top dose activity, negative = inhibition, hits mostly inhibitors. P10636. K18 P301L tau heparin fibrillization, Alexa594 FP, 6 h. 0.39% of 280,000 active. AID 1468; further: potency means the concentration at half of the fitted maximal effect; nearly all actives have a fitted effect of over 55% in size
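Compound effects on tau fibrillization are measured by Alexa 594 fluorescence polarization (ex 555, em 632 nm). K18 P301L tau is used at 15 uM with 0.24 uM labeled tracer, and 20 uM heparin induces aggregation over 6 hr at 37 C.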
Starred values were filed as active, the others as inactive; ? = inconclusive; / = no result shown; [ ] = another dose, or the depositor's remark. Unless noted, the call rests on the fitted dose curve; in most records, active means well fitted curve in the direction sought with a large enough effect; inconclusive means small, poorly fitted or top-dose-only effect, or another doubt; inactive means no such curve, though single readings can be large; an effect the other way counts as inactive or inconclusive. Unless noted, on the % scale 0 is the no-effect control and ±100 the full control effect.

SMILES	Coupling enz	Tau fluor cs	Tau fibril ThT	Sfp inh	Tau FP inhib
O=C(NNS(=O)(=O)c1ccccc1)c1cccc(F)c1	5	/	/	35µM*	/
Cc1cc(C)n(CC(=O)N/N=C/c2ccccn2)n1	1	-6%	13%	18µM*	0%
Cc1cccc(CSc2nc(=O)c3c(n2C)NC(=O)CC3c2cc(F)cc(F)c2)c1 (stereo not drawn)	/	6%	1%	/	15%
COc1ccc(C[C@H]2CN3C(=NC[C@@H]3C(C)C)N2C[C@H](C)NC(=O)c2ccc(C)c(Br)c2)cc1	1	0%	-6%	4%	8%
Cn1ncc2c(Nc3cccc(Cl)c3)nc(Nc3cccc(Cl)c3)nc21	-6	?	16%	6%	8.9µM*
COc1cccc(NC(=O)Cn2cnc3c(nc4n3CCCCC4)c2=O)c1	/	-1%	0%	/	2%
CC(C)NC1=C(Cl)C(=O)c2ccccc2C1=O	-42*	-28%	25µM*	0%	?
O=C(NC(Cc1ccccc1)C(=O)O)/C(=C\c1ccco1)NC(=O)c1ccccc1Br (stereo not drawn)	-11	-1%	-17%	50µM*	4%
CCOC(=O)c1cnc2c(-c3ccccc3)c(C)nn2c1N	3	-10%	?	13%	0%
Cc1ccc(S(=O)(=O)N2CCCCC2C(=O)N2CCN(c3ccccc3F)CC2)cc1 (stereo not drawn)	-2	-13%	-14%	10%	3%
CN1CCc2cc3c(c4c2[C@H]1[C@H](O)c1ccccc1-4)OCO3	-32*	-17%	?	-5%	-2%
Cc1ccc(S(=O)(=O)Cc2nc(-c3ccc(C(=O)NCc4ccccc4F)cc3)oc2C)cc1	/	-2%	16%	/	-10%
CCc1ccccc1N(C)S(=O)(=O)c1ccc2c(c1)C(C)(C)C(=O)N2C	/	-27%	?	/	-1%
Cc1cc(N=Nc2ccccc2)c(NCC(O)C(O)C(O)CO)cc1C (stereo not drawn)	-5	?	14µM*	-14%	16%
O=C(N/N=C/c1sc(N2CCCCC2)nc1-c1cccs1)C1CC1	-12	?	?	56µM*	2%
CCn1c(SCC(=O)Nc2cccc(Cl)c2)nnc1-c1nonc1NC(C)=O	/	-22%	7%	/	-14%
Cc1ccc(-c2nn(-c3cccc(F)c3)cc2CNCc2cccnc2)o1	-1	-14%	-18%	-3%	-5%
CCCn1c(C)nc2c(N3CCCN(Cc4ccccc4)CC3)nc(C)nc21	0	-7%	-6%	19%	4%
COC(=O)CCC(=O)Nc1ccc(C)cc1OC(=O)CCC(=O)OC	2	-16%	?	79µM*	?
COC(=O)CCC(=O)OC1(C)C(=O)C=C2C=C(C3CC3)N(Cc3ccco3)C=C2C1=O (stereo not drawn)	-29	-5%[11.6 µM]	?	4%	3%[11.6 µM]
CCN1CCCC1CNC(=O)c1ccc2c(c1)NC(=O)/C(=C\c1ccc(C)cc1)S2 (stereo not drawn)	2	/	/	50µM*	/
COC(=O)c1cc(C)[nH]c2c(C)cc3nc4ccccc4c3c12	-15	25µM*[quencher]	?	7%	?
Cc1cc(C)c2c(=O)n(CC(=O)Nc3cccc(Cl)c3C)sc2n1	3	?	/	2.5µM*	20µM*
Cc1ccc(-c2nn(-c3ccccc3)cc2C(N)=O)o1	-2	-6%	-10%	?	-4%
COc1ccc(C)cc1NC(=O)CSc1ccc(-c2ccco2)nn1	/	/	/	18µM*	/
SMILES	Coupling enz	Tau fluor cs	Tau fibril ThT	Sfp inh	Tau FP inhib
CN(c1ccccc1)c1ccc(/C=C/[N+](=O)[O-])cc1	-5	-18%	-14%	18µM*	1%
Cc1ccc(CNC(=O)CCN2C(=O)C(C)Oc3ccc(C)cc32)cc1 (stereo not drawn)	/	-18%	-14%	/	5%
CCC(=O)C1=C(c2ccc(OC)c(OC)c2)N(C(=O)CC)n2c(nnc2-c2ccc(C)cc2)S1	/	-24%	-18%	/	-10%
Cc1ccc(-n2ncc(C(=O)NCCc3ccsc3)c2C2CCN(C(=O)OC(C)(C)C)CC2)c(C)c1	/	-14%	-16%	/	4%
CCOc1ccc(C2=C(C(=O)CC)Sc3nncn3N2C(=O)CC)cc1	/	-29%	3.2µM*	/	-14%
Cc1ccccc1C(=O)N1CCN(c2ccc([N+](=O)[O-])c(NCc3cccnc3)c2)CC1	0	-8%	?	-7%	5%
COc1ccc(Nc2nc(Nc3ccc(OC)cc3OC)nc(N3CCN(C)CC3)n2)c(OC)c1	1	10µM*[quencher]	?	?	?
O=c1c(Br)c(Br)cnn1-c1ccccc1	0	-6%	32µM*	27%	?
COC(=O)c1c(C)sc(-c2c(-c3ccc(F)cc3)[nH]c3[nH]c(=O)[nH]c(=O)c23)c1O	/	10µM*[quencher]	?	/	6%
CCc1cccc(NC(=O)CC(c2ccc(OC)cc2)N2Cc3ccccc3C2=O)c1 (stereo not drawn)	/	-23%	3%	/	?
COc1ccc(C2NCCc3c2[nH]c2ccccc32)cc1CN1CCc2cc(OC)c(OC)cc2C1C (stereo not drawn)	0	/	/	-17%	/
CN(C)C(=O)CN1C(=O)c2cccc3cccc1c23	0	/	/	-21%	/
CN(C)S(=O)(=O)c1ccc(-c2csc(N/N=C/c3ccco3)n2)cc1	0	?	?	-2%	10%
Cc1[nH]c2ccccc2c1/C=N/NC(=S)NC(C)C	-2	16µM*[quencher]	?	?	13%
COc1ccc(C2NC(=O)C(C#N)=C(S)N2c2ccc(C)cc2)cc1OC (stereo not drawn)	6	-19%	32µM*	32µM*	?
CC(C)c1ccc(OCc2cc(=O)n3c(-c4ccccc4)csc3n2)cc1	/	-19%	-10%	/	0%
COc1cc(NC(=O)C(c2ccccc2)c2ccccc2)c(C(=O)O)cc1OC	3	/	/	3%	/
CC(=O)Oc1ccc(C(=O)[C@H]2[C@H]3C(=O)N(c4ccccc4)C(=O)[C@H]3[C@@H]3C=CC=NN32)cc1	-41*	-11%	-3%	?	-3%
CC(C)n1cnc2c(=S)nc[nH]c21	-1	-10%	-10%	8.9µM*	2%
COc1ccccc1-c1ccc(/C=C2/C=C(CC(C)C)OC2=O)o1	-8	-27%	8.9µM*	50µM*	3%
Cc1ccc(S(=O)(=O)Nc2ccc(O)c(S(=O)(=O)c3ccc(C)cc3)c2)cc1	0	/	/	2%	/
CN(C)c1ccc(NC(=O)c2ccc(Cn3cc([N+](=O)[O-])cn3)cc2)cc1	-6	?	13µM*	-2%	14%
CCOc1ccc(C2C(=O)N(C3CCCCCC3)CC(=O)N2CCC2=CCCCC2)cc1OC (stereo not drawn)	/	-10%	-16%	/	1%
CC(C)Cc1nc2ccccc2[nH]1	1	4%	-3%	10%	0%
COc1ccc(OC)c(-c2nnc3n(Cc4ccc(C)cc4)c(=O)c4ccccc4n23)c1	/	-13%	-11%	/	-3%
O=C(CCN1CCc2ccccc2C(c2ccccc2)C1)c1ccc2c(c1)OCCO2 (stereo not drawn)	11	4%	-14%	45µM*	?
CC1CCCCN1S(=O)(=O)c1cc2c(=O)nc3ccccn3c2cc1Cl (stereo not drawn)	/	6%	12%	/	-2%
C/C=C/C=N/Nc1nc(-c2ccc([N+](=O)[O-])cc2)cs1	0	?	3.5µM*	17%	14%
